PLC-beta3 inh: human PLC-beta3 inhibitors, primary screen, biochemical, fluorescence. 0.18% of 370,000 active. Purified PLC-beta3, fluorogenic substrate. 1-phosphatidylinositol 4,5-bisphosphate phosphodiesterase beta-3 (Homo sapiens), Q01970. AID 720704, 2013. inhibition, % at 12.2 µM; in the data active means inhibition above about 11%
ADAM17 inh: ADAM17 inhibitors, primary screen, biochemical, QFRET; Disintegrin and metalloproteinase domain-containing protein 17 (Homo sapiens), P78536; AID 720648, 2013; recombinant ADAM17, EDANS/DABCYL FRET peptide cleavage; inhibition, % at 6.95 µM; 0.83% of 370,000 active;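 active means inhibition above the mean of compounds lying between control limits plus 3 SD, set per campaign, cut at about 8.5% in these data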
Target sequence (P78536 215-824 limits assumed): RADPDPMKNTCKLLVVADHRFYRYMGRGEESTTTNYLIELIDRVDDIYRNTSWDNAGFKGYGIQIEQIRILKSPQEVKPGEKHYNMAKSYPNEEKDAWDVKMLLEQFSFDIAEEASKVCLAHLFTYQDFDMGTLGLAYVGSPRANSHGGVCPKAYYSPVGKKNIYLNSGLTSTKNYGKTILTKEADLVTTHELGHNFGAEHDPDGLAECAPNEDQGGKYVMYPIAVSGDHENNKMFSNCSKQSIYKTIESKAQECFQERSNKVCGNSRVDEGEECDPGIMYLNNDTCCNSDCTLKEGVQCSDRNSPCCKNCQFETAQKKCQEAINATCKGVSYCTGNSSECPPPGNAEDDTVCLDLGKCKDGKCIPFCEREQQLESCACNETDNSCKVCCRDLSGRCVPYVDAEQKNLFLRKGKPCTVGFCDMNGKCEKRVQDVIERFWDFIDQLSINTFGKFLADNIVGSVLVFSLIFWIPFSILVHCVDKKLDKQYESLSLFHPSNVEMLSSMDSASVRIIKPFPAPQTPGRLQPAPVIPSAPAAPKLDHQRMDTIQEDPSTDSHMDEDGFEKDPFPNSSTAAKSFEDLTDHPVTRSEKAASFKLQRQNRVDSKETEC
PLCg1 inh: PLC-gamma1 enzyme inhibitors, primary screen, biochemical, fluorescence, purified enzyme; inhibition, % at 12.2 µM; fluorogenic substrate; 1-phosphatidylinositol 4,5-bisphosphate phosphodiesterase gamma-1 (Homo sapiens), P19174; 0.84% of 370,000 active; in the data active means inhibition above about 9.5%
proKLK7 act: proKLK7 zymogen activators, primary screen, biochemical, fluorescence intensity; Kallikrein-7 (Homo sapiens), P49862; purified proKLK7, EDANS-DABCYL substrate fluorescence; 100% is mature enzyme control, 0% vehicle; activation, % at 7 µM; 0.9% of 370,000 active; AID 652039, 2013;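 active means activation above the mean of all tested compounds plus 3 SD, computed per campaign excluding outliers beyond control limits, cut at about 13% in these data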
ADAM10 inh: human ADAM10 inhibitors, primary screen, biochemical, QFRET, HTS. Disintegrin and metalloproteinase domain-containing protein 10 (Homo sapiens), O14672. recombinant ADAM10, EDANS/DABCYL FRET peptide cleavage, 3 h. inhibition, % at 7 µM. 0.62% of 370,000 active;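 active means inhibition above a per-campaign cutoff equal to the mean of compounds falling between control-based bounds plus 3 SD, cut at about 20% in these data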
KLK7 act conf: proKLK7 zymogen activators, confirmation, biochemical, fluorescence intensity, triplicate | shares compounds with proKLK7 act | purified proKLK7, EDANS-DABCYL substrate fluorescence; scaled: vehicle 0, mature enzyme 100 | activation, % at 7 µM | 68% of 3,200 active | AID 686949, 2013;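 active means activation, as change over the incubation, above the mean of all tested compounds plus 3 SD, cut at about 13% in these data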
EDANS interfere: EDANS-DABCYL substrate optical interference, artefact control for kallikrein-7 zymogen activator project, biochemical, fluorescence intensity, high throughput | AID 686952, 2013 | shares compounds with proKLK7 act | activation, % at 7 µM | 80% of 3,200 active | no enzyme, 4 h; solvent 0%, active enzyme control 100%;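 active means activation above the all-compound mean plus 3 SD, ignoring values outside control-based bounds, cut at about 4.8% in these data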;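 further: value is the 4 h activation minus the activation read at time zero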
A number is an active result; n = inactive; x = not tested or not shown. An excerpt weighted towards active compounds, which were near 2.9% of everything screened.

SMILES | PLC-beta3 inh | ADAM17 inh | PLCg1 inh | proKLK7 act | ADAM10 inh | KLK7 act conf | EDANS interfere
CC(C)=CCn1c2ccc(NC(=O)NCc3ccc(F)cc3)cc2c(=O)n1C | n | n | n | 17.8 | n | n | n
O=C(CSc1nc2ccccc2o1)NN=C/C=C\c1ccccc1[N+](=O)[O-] | n | n | n | n | n | x | x
CC(=O)CC[C@@H]1CC[C@]2(CCCN(C(=O)c3ccc4ccccc4n3)C2)O1 | n | n | n | n | n | x | x
CC(=O)c1cc(-c2cccc(C(C)C)c2)c(=O)n2c1CCC2 | n | n | n | n | n | x | x
COc1ccc(N=C2SC(CC(=O)Nc3ccccc3OC)C(=O)N2Cc2ccco2)cc1 (stereo not drawn) | n | n | n | n | n | x | x
Cn1c(N)nc2nc(CCc3ccccc3)c(=O)[nH]c2c1=O | n | n | n | 13 | n | 34 | 30
Cc1ccc(C(CNC(=O)c2ccco2)N2CCN(C)CC2)cc1 (stereo not drawn) | n | n | n | n | n | x | x
N#CC1=C(N)Oc2cc(O)c(Cl)cc2C1c1ccccc1F (stereo not drawn) | n | n | n | 16 | n | n | n
COc1ccc(OC)c(CN2CCN(Cc3cc(=O)oc4cc(O)ccc34)CC2)c1 | n | n | n | 59 | n | 76 | 75
CC(C)C[C@H]1COc2cc(F)ccc2S(=O)(=O)N1C | n | n | n | n | n | x | x
CC(C)C[C@H](NC(=O)C1CCCC1)C(=O)N1CCC[C@H]1C(=O)NCc1ccccc1 | n | n | n | n | n | x | x
CC(=O)CC[C@H]1CC[C@]2(CCCN(C(=O)c3ccno3)C2)O1 | n | n | n | n | n | x | x
Cc1occc1-c1nnc(SCC(=O)Nc2ccc3ncccc3c2)n1-c1ccccc1 | n | n | n | n | n | x | x
COCCn1c(-c2cccs2)nc2nc3ccccc3nc21 | n | n | n | 38 | n | 68 | 73
Cc1ccc(OC(C)C(=O)Nc2ccncc2)cc1 (stereo not drawn) | n | n | n | n | n | x | x
COc1cccc(OC)c1C(=O)Nc1nc2cc3c(cc2s1)OCO3 | n | n | n | 19.2 | n | n | n
NC(=NC(=O)/C=C/c1ccccc1Br)N(CC#Cc1ccccc1)CC#Cc1ccccc1 | n | n | n | x | n | x | x
CCNC(=S)N1CCc2cc(OC)c(OC)cc2C1COc1ccccc1OC (stereo not drawn) | n | n | n | 57.9 | n | 30.4 | 36.2
CCN(CC)C(=O)[C@H]1C[C@H](CC(=O)NCCCN(C)C)C(=O)N2CCc3c([nH]c4cc(-c5ccco5)ccc34)[C@]12C | n | n | n | 90 | n | 73 | 84
Cc1ccc(S(=O)(=O)NN2C(=O)c3ccccc3NC2C)cc1 (stereo not drawn) | n | n | n | 39 | n | n | 11
COC(=O)c1cc2c(c3c4cc(F)ccc4n(S(=O)(=O)c4ccccc4)c13)C(=O)N(Cc1ccc(C(F)(F)F)cc1)C2 | n | n | n | n | n | x | x
COc1ccc(/C=C2\CCc3c2nc2ccccc2c3C(=O)O)cc1OC | n | n | n | 16 | n | 55 | 65
C[C@H](O)[C@@H]1CN2CCc3c([nH]c4c(-c5ccc6c(c5)OCO6)cccc34)[C@@H]2C[C@@H]1N(C)C(=O)c1ccco1 | n | n | n | n | n | x | x
COc1cc(-c2cc(C(=O)Nc3cc(S(=O)(=O)N4CCOCC4)ccc3O)c3ccccc3n2)cc(OC)c1OC | n | n | n | n | n | x | x
CC(C)NC(=O)c1cc2c(=O)n3ccccc3nc2s1 | n | n | n | 75.5 | n | 75.4 | 81.4
SMILES | PLC-beta3 inh | ADAM17 inh | PLCg1 inh | proKLK7 act | ADAM10 inh | KLK7 act conf | EDANS interfere
CC1(C)Cc2c(c(N3CCOCC3)nc3sc(-c4ccc(C(=O)O)o4)c(N)c23)CO1 | n | n | n | 46 | n | 22 | 23
Cc1cc(Nc2cccc(C(F)(F)F)c2)cc(=O)n1-c1cccc(C(F)(F)F)c1 | n | n | n | n | n | x | x
CC(=O)Nc1ccc2nc3ccccc3nc2c1 | n | n | n | 43.3 | n | 45.5 | 42.5
CC(=O)OCC(=O)c1ccc2ccn(C(C)=O)c2c1 | n | n | n | 17.7 | n | 32.4 | 32.1
F[B-](F)(F)COCc1ccccc1C#Cc1ccccc1 | n | n | n | n | n | x | x
COCCn1c(-c2ccco2)nc2nc3ccccc3nc21 | n | n | n | 43 | n | 62 | 82
CN1C(=O)C(c2cn(C)c3ccccc23)(c2cn(C)c3ccccc23)c2ccccc21 | n | n | n | n | n | x | x
COc1cc(OC)c2c(C)cc(=O)oc2c1 | n | n | n | 32.4 | n | 37.7 | 48.0
O=S1(=O)C=CCN1Cc1cn(Cc2cccc(C(F)(F)F)c2)nn1 | n | n | n | n | n | x | x
Cc1cc(C)cc(C(=O)OCCCN(C)C2CN(Cc3cn(Cc4ccccc4Cl)nn3)S(=O)(=O)C2)c1 (stereo not drawn) | n | n | n | n | n | x | x
COc1cc(C2N(C)C(=O)c3ccccc3N2C)ccc1O (stereo not drawn) | n | n | n | 45.9 | n | 43.3 | 42.5
COc1ccc(-c2cc(C3CCN(Cc4ccc([N+](=O)[O-])cc4)CC3)[nH]n2)cc1 | n | n | n | n | n | x | x
Cc1ccc(S(=O)(=O)NN2C(=O)c3ccccc3NC2c2ccccn2)cc1 (stereo not drawn) | n | n | n | 20 | n | n | 4.4
COc1cccc(CNC(=O)CN2CCCc3ccccc32)c1OC | n | n | n | n | n | x | x
CS(=O)(=O)Oc1ccc2c(c1)O/C(=C\c1cccnc1)C2=O | n | n | n | 16 | n | 15 | 15
Cc1ccc(NC(=O)CN(C)C(=O)C(C)OC(=O)c2ccccc2NCCO)cc1 (stereo not drawn) | n | n | n | 21 | n | n | n
CCc1cc2c(=O)c(Oc3ccccc3)c(C)oc2cc1O | n | n | n | 55 | n | 65 | 78
Cc1cccc(-n2c(SCC(=O)NCc3ccc4c(c3)OCO4)nc3ccccc3c2=O)c1 | n | n | n | n | n | x | x
Cc1cc(C)c2c(N)c3ccccc3nc2n1 | n | n | n | 16 | n | 70 | 77
CC1Oc2ccccc2N(CC(=O)Nc2ccc3c(c2)OCO3)C1=O (stereo not drawn) | n | n | n | n | n | x | x

Screens: PubChem, The Scripps Research Institute Molecular Screening Center
